Screening results from PubChem.
The list is not random: actives were taken first. Their share in the collection is about 1.3%.
ALOX12 inh = ALOX12 (human) lipoxygenase inhibition; purified 12hLO, xylenol orange hydroperoxide absorbance; 580,000 tested, 1.1% active; Potency, µM (titrated, usually from 108 µM), for the others: at the top dose activity change, negative = inhibition, hits mostly inhibitors; also: potency is read from the fitted curve at half-maximal effect; % is scaled to controls: 0 for no effect and ±100 for the full control effect
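Purified human 12hLO (150 nM final) in 25 mM Hepes, 0.01% Triton X-100, pH 7.0 was preincubated 15 min at room temperature with compound. Then 40 uM arachidonic acid was added, 30 min. Hydroperoxide was read by Fe-XO absorbance ratio 573/405 nm.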
TRPML1 inh = human mucolipin-1 channel inhibition. Q9GZU1. TRPML1-inducible cells, Ca2+ dye fluorescence, FDSS; stronger effect = lower value; inhibition of EC80 agonist-evoked calcium signal. activity change, negative = inhibition, % (no concentration beside the values). 390,000 tested, 0.02% active; in the data active = activity change below about -50%; inconclusive = between about -30% and that limit;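 also: stimulus is agonist 54-4 at its EC80 concentration; % is scaled to controls: 0 for no effect and ±100 for the full control effect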
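TRPML1-DL cells, Tet-induced overnight (~16 h, 37 °C) at 1,500 cells/well, were loaded with Ca8 no-wash dye plus quencher for 45-90 min at room temperature. Compounds were pinned during FDSS kinetic reading; agonist 54-4 at EC80 (4 uM final) then added.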
Glioma ERSR ind = induces the endoplasmic reticulum stress response in human glioma cells; Potency, µM, for the others: at the top dose activation, actives largely listed as activators; 420,000 tested, 0.02% active; AID 602332; U87-MG GRP78 promoter luciferase reporter, 16 h; also: potency is read from the fitted curve at half-maximal effect; series mostly up to about 76 µM; % of control where 0% means no effect; nearly all actives have a fitted effect of over 35% in size
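ERSR induction read as luciferase luminescence (Bright-Glo, 10 min at room temperature) in stably transfected human U87-MG glioma cells exposed to compounds for 16 h, using GRP78 as sensor.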
Vif-APOBEC3F blk = Vif-A3F binding inhibition; HeLa A3F-eYFP + Vif (tagged APOBEC3F with the HIV-1 protein that degrades it), YFP fluorescence increase; AID 602313; Potency, µM (titrated, usually from 46.1 µM), inactives show top-dose activity, negative = active; 390,000 tested, 0.2% active; also: potency is read from the fitted curve at half-maximal effect; % of control where 0% means no effect; nearly all actives have a fitted effect of over 65% in size
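Fluorescence increase (Ex 488/Em 500-530) after overnight compound treatment at 37 deg C flags inhibition of Vif-driven A3F-eYFP loss in stable HeLa A3F-eYFP/Vif cells seeded overnight beforehand.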
TRPML1 ag = agonists of human TRPML1 channel. Q9GZU1. TRPML1-expressing cells, Ca2+ dye fluorescence, FDSS. activation, % (no concentration beside the values). 410,000 tested, 0.12% active. AID 624414; in the data active = activation above about 50%; inconclusive = mostly about 30% to 49%; also: 0% is about no effect
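Kinetic FDSS Ca2+ read in Tet-induced TRPML1-DL cells (ABD Ca8 dye plus quencher, 45-90 min RT loading): baseline, then compound, then 110 s agonist window; EC80 agonist 54-4 at 4uM final added afterwards for a 110 s antagonist window.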
Vif-APOBEC3G blk = blocks the Vif interaction with human APOBEC3G; Q9HC16; AID 602310; 410,000 tested, 0.076% active; Potency, µM (top dose mostly 46.1 µM), without a hit: at the highest dose activity, negative = active, actives largely listed as inhibitors; HeLa A3G-eYFP + Vif (tagged APOBEC3G with the HIV-1 protein that degrades it), YFP fluorescence, overnight; also: potency is read from the fitted curve at half-maximal effect; % is scaled to controls: 0 for no effect and ±100 for the full control effect; nearly all actives have a fitted effect of over 60% in size
Target sequence (Q9HC16 whole entry, looked up): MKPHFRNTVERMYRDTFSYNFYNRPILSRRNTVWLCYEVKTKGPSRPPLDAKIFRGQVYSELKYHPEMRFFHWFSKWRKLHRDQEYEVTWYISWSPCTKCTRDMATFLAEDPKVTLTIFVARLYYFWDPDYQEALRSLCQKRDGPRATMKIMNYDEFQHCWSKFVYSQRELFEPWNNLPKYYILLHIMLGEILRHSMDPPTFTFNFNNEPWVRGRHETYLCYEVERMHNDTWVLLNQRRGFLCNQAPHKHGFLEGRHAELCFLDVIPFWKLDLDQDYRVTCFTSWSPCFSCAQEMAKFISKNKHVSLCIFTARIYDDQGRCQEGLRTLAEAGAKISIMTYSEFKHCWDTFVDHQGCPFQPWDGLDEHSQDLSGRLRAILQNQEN
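Read-out is eYFP fluorescence (Ex 488/Em 500-530) from Vif-expressing HeLa A3G-eYFP cells; more signal means A3G escaped Vif-mediated degradation. Cells plated overnight, compound pinned in, incubated overnight at 37 deg C.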
The depositor's hits bear a star; ? = inconclusive; . = no result shown; [ ] = remark or other dose. Unless noted, calls follow the shape of the dose curve; as a rule, active = well fitted curve in the direction sought with a large enough effect; inconclusive = small, poorly fitted or top-dose-only effect, or another doubt; inactive = no such curve, though single readings can be large; an effect the other way counts as inactive or inconclusive.

SMILES | ALOX12 inh | TRPML1 inh | Glioma ERSR ind | Vif-APOBEC3F blk | TRPML1 ag | Vif-APOBEC3G blk
COc1ccccc1NC(=O)c1cc(=O)c2cc(C)ccc2o1 | 1% | . | . | . | . | .
Cc1cc(C)c2c(=O)n(CC(=O)Nc3cccc(Cl)c3C)sc2n1 | 0.71µM* | -9 | -11% | 0% | 4 | -15%
Cc1ccc(-c2cc(C(=O)O)c3cccc(C)c3n2)s1 | 11µM* | . | . | . | . | .
CC(C)NC(=S)N/N=C1\CCCCc2ccccc21 | 40µM* | 27 | 0% | ? | 2 | -1%
S=C(NCCc1ccccc1)N/N=C/c1ccccc1Cl | 40µM* | 4 | 7% | -3% | 2 | 0%
Cc1cc2ccccn2c1C(=O)c1cccc([N+](=O)[O-])c1 | -28% | -23 | -7% | 1% | 2 | 2%
S=C1SCN(Cc2ccccc2)CN1Cc1ccco1 | 35µM* | 11 | -3% | ? | 0 | 3%
Fc1ccc(NC(=S)NCCC(c2ccccc2)c2ccccc2)cc1Cl | 25µM* | . | . | . | . | .
CC(=O)C1=C(C)NC(SCC(=O)c2ccccc2)=C(C#N)C1CC(C)C (stereo not drawn) | 7.9µM* | -11 | -2% | . | 0 | -6%
O=C(c1ccc(F)cc1)c1ccc(N2CCCCC2)cc1 | -26% | -6 | 4% | -1% | 4 | 0%
CCCCCCCCCC[n+]1ccc(/C=C/c2ccc(N(C)C)cc2)c2ccccc21 | . | . | -11% | . | 57* | ?
O=C(NCCc1cccs1)c1ccc(Cl)c(Cl)c1 | -3% | 5 | 1% | 2.5µM* | 3 | -6%
Cc1cc(C)cc(NC(=S)NCCSc2ccc(Cl)cc2)c1 | ? | -24 | -4% | ? | 1 | 0%
COc1cc(OC)cc(C(=O)NC(=S)Nc2ccc(Cl)c(C(=O)O)c2)c1 | 28µM* | 9 | -3% | -18% | -1 | 0%
O=S(=O)(Nc1ccc(O)c(Sc2nc3ccccc3s2)c1)c1cc(Cl)ccc1Cl | 10µM* | 1 | -4% | -19% | -1 | 1%
CCc1ccc2oc(=O)cc(-c3oc4ccccc4c3NC(=O)C3CC3)c2c1 | 7.9µM* | . | . | . | . | .
CCCN1CCCCC12Cc1ccccc1CN(C(=O)CCCC(=O)O)C2 (stereo not drawn) | 0%[6.33 µM] | . | . | . | . | .
COC(=O)c1ccc(/C=C/C(=O)c2cc(C)sc2C)cc1 | -4% | . | . | . | . | .
C[C@@H]1CN([C@@H](C)CO)C(=O)c2cc(C#CC3CCCCC3)cnc2O[C@@H]1CN(C)S(=O)(=O)c1ccc(F)cc1 | 40µM* | -24 | -3% | -4% | 2 | -10%
Cc1occc1C(=O)OCC(=O)c1sc2ccccc2c1C | 32µM* | . | . | . | . | .
O=C(COc1ccc(Br)cc1)NC(=S)Nc1ccccc1N1CCOCC1 | ? | -7 | -8% | 2% | 0 | 0%
CC(C)c1ccc(CCNC(=S)Nc2ccc(Cl)cc2Cl)cc1 | 14µM* | . | . | . | . | .
COc1ccc(-c2csc(NC(=O)c3nn(C(C)C)c(=O)c4ccccc34)n2)cc1 | 1% | . | . | . | . | .
NC(N)=N/N=C/C=C/c1ccccc1 | -1% | . | . | . | . | .
O=C1CC(c2c(Cl)cccc2Cl)c2c(ccc3ccccc23)N1 (stereo not drawn) | ? | -12 | -4% | -5% | -1 | -9%
SMILES | ALOX12 inh | TRPML1 inh | Glioma ERSR ind | Vif-APOBEC3F blk | TRPML1 ag | Vif-APOBEC3G blk
COc1cccc(CC2(CO)CCCN(c3ccc(-c4nccn4C)nn3)C2)c1 (stereo not drawn) | 102% | . | . | . | . | .
CN(C)CC1CCC/C(=C\c2ccc(OC(=O)c3ccc(Cl)cc3)cc2)C1=O (stereo not drawn) | 25µM* | 4 | -8% | -5% | 0 | -11%
COC/C=C/C1=CC2=CC(=O)C(C)(OC(=O)c3cnc4ccccc4n3)C(=O)C2=CN1C(CO)CO (stereo not drawn) | 7.1µM* | 15 | -3% | 3% | 0 | -9%
Clc1ccccc1N1CCN(c2ncnc3c2c(-c2ccccc2)cn3-c2ccccc2)CC1 | -19% | -3 | -1% | -4% | 59* | -2%
O=C(NC1CCCCC1)N1CCNCC1 | 4% | -8 | -5% | 8% | 0 | 0%
COc1ccc(/C=C/C=C2\NC(=S)NC2=O)cc1 | ? | -1 | 6% | 13µM* | 1 | ?
C[S+](=O)([O-])CCn1ncc2cc(OCC3CCN(c4ncccn4)CC3)ccc21 | 4%[176 µM] | . | . | . | . | .
Oc1c(C=Nc2ccccc2)sc(=S)n1Cc1ccccc1 | 8.9µM* | 10 | 3% | ? | 4 | -29%
CC(C)c1ccc(/C=C(/C#N)c2nc3ccccc3o2)cc1 | 27% | . | . | . | . | .
O=C(Nc1ccccc1Cl)C(Cl)C(=O)c1ccccc1 (stereo not drawn) | 20µM* | -10 | ? | -5% | 0 | 1%
O=C(Cc1cccc(C(F)(F)F)c1)Nc1ccccc1 | -41% | 16 | 4% | 1% | 2 | -2%
C[N+](C)(C)CCN(Cc1ccc(Cl)cc1)c1ccccn1 | 16µM* | -7 | -3% | 8% | 0 | 1%
CCCOc1cccc(C(=O)NC(=S)Nc2cccc(C(F)(F)F)c2)c1 | ? | -8 | -2% | 0% | 1 | -1%
Cc1sc2nc[nH]c(=S)c2c1-c1ccccc1 | 32µM* | 3 | -6% | -9% | 2 | 1%
CC1=C[C@@H](CNC(=O)c2ccncc2)[C@H](C(C)C)C[C@H]1Cc1nnc(-c2ccncc2)o1 | 3%[176 µM] | . | . | . | . | .
CC1CCN(c2ccccc2NC(=S)NC(=O)c2ccco2)CC1 | ? | 18 | -3% | ? | 2 | 1%
CC1CCCN(C(C)C(=O)Nc2ccc(C#N)cc2)C1 (stereo not drawn) | 2% | . | . | . | . | .
C/C(=N\NC(=O)CNc1cccc(C(F)(F)F)c1)c1ccc(Br)cc1 | 20% | -16 | -5% | -8% | -1 | -5%
CC(=O)C1=C(C)NC(SCC(=O)c2ccc(Cl)cc2Cl)=C(C#N)C1c1ccco1 (stereo not drawn) | ? | -5 | -2% | -16% | 2 | 1%
CC(C)Cn1nc(C(=O)N2CCCC2c2cccs2)c2ccccc2c1=O (stereo not drawn) | -3% | . | . | . | . | .
Fc1ccc(-c2noc(CSc3nncc4ccccc34)n2)cc1 | -36% | . | . | . | . | .
CC1(C)Cc2c(sc(NC(=O)c3ccco3)c2C(=O)O)CO1 | 13% | -2 | 8% | 10% | 1 | -1%
Cc1cc2oc(=O)cc(CN3CCCCC3C)c2cc1Cl (stereo not drawn) | 18µM* | . | -4% | 3% | . | -1%
O=[N+]([O-])c1ccc(NS(=O)(=O)c2ccc(I)s2)c([N+](=O)[O-])c1 | 16µM* | . | . | . | . | .
CN(C)c1ccc(/C=N/NC(=O)c2ccc3ccccc3c2)cc1 | -3% | . | . | . | . | .
CCN(CC(=O)Nc1ccc(NC(C)=O)cc1)C(=O)c1cc(-c2ccccc2)nn1-c1ccccc1 | -12% | 7 | -2% | -8% | 1 | 0%
O=C(Nc1cc(N2CCOCC2)ncn1)c1ccccc1 | 0% | 33 | 35µM* | . | 0 | 0%
COc1ccc(C(=O)N2CCC3(CC2)NC(=O)N(c2cccc(Cl)c2)N3)cc1 | 1.8µM* | . | . | . | . | .
C[C@H](NC(=O)[C@@H]1CSC2c3ccccc3C(=O)N21)C(=O)NC1CCCCC1 (stereo partly drawn) | 6% | -3 | -2% | 0% | -1 | -3%
